# BAZ2B inh = BAZ2B (human) inhibition; Q9UIF8; AlphaScreen BAZ2B-H3K14Ac peptide displacement; Potency, µM (series often up to 114 µM), inactives show top-dose activity change, negative = inhibition, actives largely listed as inhibitors; 360,000 tested, 4.4% active; AID 504333; also: % is scaled to controls: 0 for no effect and ±100 for the full control effect; nearly all actives have a fitted effect of over 60% in size
#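 Complex of BAZ2B and biotin-H3K14Ac (50 nM apiece) forms over 30 min at RT, then faces library compounds up to 110 uM for another 30 min; AlphaScreen beads added, 20 min dark incubation, luminescence read.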
# HP1b chromo inh = blocks HP1-beta chromodomain binding to methylated histone tails | P83916 | AlphaScreen HP1-beta / biotin-H3K9me3 peptide binding | Potency, µM (top dose mostly 114 µM), for inactives: at the highest dose activity change, negative = inhibition, actives largely listed as inhibitors | 390,000 tested, 0.56% active; also: nearly all actives have a fitted effect of over 70% in size
#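 Compound inhibition of the preformed complex between 50 nM HP1-beta and 50 nM biotinylated H3K9me3 peptide was read by AlphaScreen. Buffer was PBS pH 7.4 with 0.01% Tween-20. Incubations ran 30 min at room temperature, with 10 ug/mL donor/acceptor beads.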
# G9a inh = inhibitors of human histone lysine methyltransferase G9a. Q96KQ7. G9a H3K9 monomethylation, AlphaScreen, 2 h. Potency, µM (doses to about 102 µM), for inactives: top-dose activity, negative = inhibition, hits mostly inhibitors. 350,000 tested, 8.8% active. AID 504332; also: % is scaled to controls: 0 for no effect and ±100 for the full control effect; nearly all actives have a fitted effect of over 75% in size
#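 AlphaScreen detection with an anti-monomethyl H3K9 antibody quantified product after a 2 h room-temperature reaction containing 500 nM biotinylated H3K9 peptide, 20 µM SAM and 20 nM enzyme, which had been preincubated 15 min with compound.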
# L3MBTL1 inh = inhibitors of human L3MBTL1. Potency, µM (series often up to 57.1 µM), inactives show at the highest dose activity, negative = inhibition, actives largely listed as inhibitors. AID 485360. Q9Y468. AlphaScreen L3MBTL1–H3K9me1 peptide binding. 230,000 tested, 0.66% active; also: % is scaled to controls: 0 for no effect and ±100 for the full control effect; nearly all actives have a fitted effect of over 60% in size
#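 First, the protein-peptide complex forms for 30 min at room temperature (L3MBTL1 50 nM, biotinylated H3K9me1 peptide 75 nM). Next, compounds are pin-transferred and incubated 30 min. Finally, AlphaScreen beads are added and read after 30 min.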
# Sfp inh = Sfp phosphopantetheinyl transferase inhibition | Q9F4F7 | Biochemical Sfp PPTase activity, qHTS | Potency, µM, inactives show largest response in the series, negative = inhibition, usual class: inhibitors | 310,000 tested, 3.5% active;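 also: the enzyme is Sfp with the accession as filed and its product quenches rhodamine fluorescence; 0% = enzyme reaction without inhibitor and -100% = no enzyme wells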
#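 After 15 min at room temperature with compound, 15 nM Sfp received 5 uM rhodamine-CoA plus 12.5 uM BHQ-2-ybbR (50 mM Hepes pH 7.6, 10 mM MgCl2). Rate came from the fluorescence difference over 30 min, ex 525/em 598 nm.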
# JMJD2A Tudor inh = inhibitors of human JMJD2A Tudor domain; AID 504339; AlphaScreen JMJD2A-Tudor / H3K4me3 peptide binding; 390,000 tested, 4.4% active; Potency, µM (top dose mostly 114 µM), for the others: top-dose activity change, negative = inhibition, hits mostly inhibitors; also: % is scaled to controls: 0 for no effect and ±100 for the full control effect; nearly all actives have a fitted effect of over 50% in size
# * marks the source's active call; other numbers are inactive results; ? = inconclusive; / = no result shown; ! = repeats disagree; [ ] = another dose, or the depositor's remark. Compounds with a hit are over-represented: about 12% of the library has one in this group of screens. Calls follow the shape of the dose curve; as a rule, active = well fitted curve in the direction sought with a large enough effect; inconclusive = small, poorly fitted or top-dose-only effect, or another doubt; inactive = no such curve, though single readings can be large; an effect the other way counts as inactive or inconclusive. Potency is read from the fitted curve at half-maximal effect.
SMILES,BAZ2B inh,HP1b chromo inh,G9a inh,L3MBTL1 inh,Sfp inh,JMJD2A Tudor inh
O=C(O)c1ccc(NC2=C(N3CCOCC3)C(=O)c3ccccc3C2=O)cc1,?,12.6%,?,-20.3%,-1.7%,-17.2%
O=C(CC(=O)NC1CCCCC1)N/N=C/c1ccccc1Cl,9.5%,25.0%,18.7%[59 µM],4.6%,10.7%,-5.4%
CCn1c(-c2cc(-c3cccc(OC)c3)nc3ccccc23)n[nH]c1=S,?,-2.2%,1.12µM*,/,?,-35.8%
O=[N+]([O-])c1ccc(-c2cn(-c3ccc(Cl)cc3)c(=S)[nH]2)cc1,6.4%,25.4%,?,3.3%,-13.9%,-2.8%
CSc1ccc(C2C(C#N)=C(N)N(c3ccccc3)C3=C2C(=O)CCC3)cc1 (configuration not stated),?,-9.0%,?,/,-24.0%,?
COc1ccc2[nH]c(C(=O)O)c(CCN3C(=O)c4cccc([N+](=O)[O-])c4C3=O)c2c1,79.4µM*,36.2%,?,7.1%,8.9%,-15.1%
c1ccc(Nc2nc(NCC3CCCO3)c3ccccc3n2)cc1 (configuration not stated),-38.7%,32.8%,-38.2%,8.8%,?,-25.1%
CC(C)CC(c1nnnn1C(C)C)N1CCN(C(=O)c2ccco2)CC1 (configuration not stated),-24.8%,11.3%,-14.9%[0.501 µM],-11.9%,/,-19.9%
O=C(N/N=C/c1cc(Cl)c(O)c(Cl)c1)c1cc2c(ccc3ccccc32)o1,56.2µM*,-2.1%,/,/,?,?
Cn1cccc1Cc1nnc(SCC(=O)NC2CCCC2)n1CCc1ccccc1,-34.1%,8.8%,79.4µM*,-2.0%,-5.8%,?
c1ccc(Cc2nc3ccccc3[nH]2)cc1,6.8%,28.4%,-0.2%[12.7 µM],/,13.9%,-10.1%
O=C(OC1Cc2c(O)cc(O)cc2OC1c1cc(O)c(O)c(O)c1-c1c(C2Oc3cc(O)cc(O)c3CC2O)cc(O)c(O)c1O)c1cc(O)c(O)c(O)c1 (configuration not stated),/,/,/,/,39.8µM*,/
O=C(CSc1ncc(S(=O)(=O)c2ccc(Br)cc2)c(=O)[nH]1)NCc1ccccc1Cl,-1.4%,30.1%,-0.1%[59 µM],/,/,2.7%
CC(C)c1ccccc1OCCCCN1CCCCC1,/,36.0%,/,/,/,-4.0%
Cc1ccc(-n2cc(CNCCc3ncc(C)[nH]3)c(-c3ccc(F)cc3)n2)cc1,?,-4.8%,-22.3%,-21.7%,56.2µM*,56.2µM*
COc1cc(/C=N/S(=O)(=O)CCc2ccccc2)cc(OC)c1O,-23.0%,13.3%,50.1µM*,-1.8%,-0.7%,-8.8%
CC1=NN(c2nc(C)cc(C)n2)C(=O)C1CCC(C)C (configuration not stated),-11.0%,37.8%,44.3%,/,5.1%,?
Cc1cccc(C)c1NC(=O)CN1CCc2ccccc2C1,/,43.3%,/,/,/,-5.7%
O=c1[nH]c(=O)c2nc(-c3ccc(Cl)cc3)cnc2[nH]1,-11.2%,?,?,5.7%,7.5%,-10.2%
CC1CC=CC2C1C(=O)N(Cc1ccccc1)C2c1ccc(Br)cc1F (configuration not stated),/,62.6%,/,/,-13.4%,4.8%
CCc1ccccc1NC(=O)CN1CCCN(Cc2cc(C)ccc2C)S1(=O)=O,-2.3%,50.5%,?,/,/,14.5%
COc1cccc(N2CCN(C3C4CC5CC(C4)CC3C5)CC2)c1 (configuration not stated),?,17.4%,50.1µM*,/,-7.2%,-11.7%
O=C(/C=C/c1ccco1)NCC(=O)N/N=C/c1ccc(Cl)cc1,-18.7%,22.6%,-29.7%,-4.2%,0.8%,-20.1%
CC(C)(C)S(=O)(=O)/C(C#N)=N/Nc1ccc(C#N)cc1,70.8µM*,21.7%,-34.4%,/,-7.3%,-23.1%
CN(C)c1ccc(CNS(=O)(=O)c2ccc3c(c2)NC(=O)CS3)cc1,?,-3.6%,50.1µM*,/,5.8%,?
SMILES,BAZ2B inh,HP1b chromo inh,G9a inh,L3MBTL1 inh,Sfp inh,JMJD2A Tudor inh
CCN1C(=O)/C(=C/C=C2/Sc3ccc4ccccc4c3N2CCO)SC1=S,?,5.0%,-9.0%[59 µM],-2.3%,50.1µM*,-17.1%
Cc1ccc(N/N=C2/CCCNC2=O)cc1,2.1%,?,25.1µM*,-1.2%,0.7%,?
Cc1c(Cl)cccc1NC(=O)COC(=O)c1c2c(nc3ccccc13)CCN(Cc1ccccc1)C2,-36.2%,12.0%,-32.1%[59 µM],-12.0%,6.2%,-30.3%
CCOc1ccc(C(N)=O)cc1OC,8.7%,28.0%,10.4%[12.7 µM],5.2%,17.9%,-7.5%
CCOC(=O)C1=C(C)c2ccccc2N(C(=O)OC)C1(C)C(=O)OCC (configuration not stated),/,51.2%,26.2%,-2.0%,3.55µM*,-2.1%
Cc1[nH]c2c(C)cccc2c1CCNC(=O)c1cc2ccccc2oc1=O,-12.3%,20.2%,0.2%[59 µM],/,/,-3.4%
Cc1nn2c(=O)cc(COC(=O)c3ccc(NC(=O)COc4ccc(Cl)cc4)cc3)nc2s1,-12.4%,18.2%,30.3%[59 µM],/,/,-1.0%
Cc1ccc(OCC(=O)Nc2ccc3nc(SCC(=O)N4CCOCC4)sc3c2)cc1C,-0.8%,64.9%,9.2%[59 µM],/,/,4.3%
O=[N+]([O-])c1cc(CN2CCN(c3ccccc3)CC2)c(O)c2ncccc12,3.16µM*,17.8%,?,3.98µM*,24.1%,10µM*
CN(C)c1ccc(NC(=O)CN2CCc3ccccc3C2)cc1,39.8µM*,?,12.6µM*,/,11.3%,50.1µM*
O=C(CS(=O)(=O)c1ccccc1)Nc1ncc([N+](=O)[O-])s1,-14.1%,11.0%,?,/,20.2%,-4.2%
Cc1oc(-c2ccc(Cl)cc2)nc1CN1CCCC(C(=O)NCCc2ccccc2)C1 (configuration not stated),-37.7%,14.1%,?,/,/,-34.0%
CCCN(CC(=O)Nc1ccccc1OC)C(=O)c1cc(-c2cccs2)nn1-c1ccccc1,-3.1%,29.0%,44.7µM*,-2.5%,/,-15.2%
CCCOc1c(Cl)cc(C(=O)N(Cc2cccc(OC)c2)C2CCS(=O)(=O)C2)cc1Cl (configuration not stated),-9.8%,42.1%,2.1%[59 µM],/,/,-17.4%
O=C(O)c1ccccc1OC(=O)C12CC3CC(CC(C3)C1)C2,-11.8%,24.1%,/,2.9%,19.4%,-3.9%
O=C(Nc1ccc(Cl)cc1)Nc1cc(S(=O)(=O)N2CCOCC2)ccc1N1CCCC1,-33.4%,3.2%,39.8µM*,-11.3%,-18.1%,-33.1%
COc1ccc(NC(=O)C2C3C=CC4(CN(Cc5cccnc5)C(=O)C24)O3)c(OC)c1 (configuration not stated),50.1µM*,66.2%,-7.3%,/,-7.5%,-2.9%
S=c1[nH]nc(CCc2nc3ccccc3[nH]2)n1-c1cccc(Cl)c1,-8.0%,20.1%,-0.9%[0.501 µM],4.9%,50.1µM*,44.7µM*
CCCc1cc(-c2n[nH]c(=S)n2CC)cs1,-36.9%,-19.7%,?,/,-0.2%,3.55µM*
Oc1c(C(c2ccccc2)N2CCOCC2)ccc2ccccc12 (configuration not stated),/,14.1µM*,/,/,/,10µM*
CN(C)c1ccc(CCc2ccc(N)cc2)cc1,/,50.1µM*,/,/,/,56.2µM*
CC(C)(C)c1ccc(C[C@H](C(=O)O)N2C(=O)c3ccc(C(=O)O)cc3C2=O)cc1,1.0%,/,-6.2%[12.7 µM],7.5%,31.0%,-22.8%
COc1cc([C@@H]2C[C@H]3CN(c4ccccc4)C(=O)[C@]34CCCN24)cc(OC)c1OC,2.3%,25.6%,/,9.0%,-6.3%,-22.4%
Cc1nc2c3ccccc3nc(NNC(=O)CCC(=O)N3CCN(c4cccc(C(F)(F)F)c4)CC3)n2n1,-21.2%,37.1%,5.2%[59 µM],/,/,-22.6%
CCOC(=O)c1c(-c2ccccc2)csc1NC(=S)N(CC)CC,3.5%,14.8%,22.4µM*,11.7%,-2.9%,17.5%
CCC1(c2ccccc2)NC(=S)N(c2ccc(C)c(C)c2)N1 (configuration not stated),?,17.1%,7.94µM*,-5.2%,8.91µM*,?
